Reference: PubChem BioAssay
A number with no mark means an inactive call.

Assay: basal CRE-LacZ reporter activity in PC12 – cell-based, unstimulated, primary screen (AID 1145)
Conditions: no forskolin, luminescence, 4.5 h, higher = more signal, called active from +8 up or from −8 down

**Q.** For `[N-]=[N+]=NCc1ccccc1[C@@H]1OC(c2ccc(OCCCO)cc2)=N[C@]1(Cc1ccccc1N=[N+]=[N-])C(=O)NCCN1CCOCC1`, which z-score is on record?
**A.** 0.895

**Q.** Which z-score does the source give for `C=C(/C(=C/C[C@H](OC(=O)c1ccncc1)c1ccccc1OCCO)c1cnc2ccccc2c1)C(C)C` here?
**A.** 2.52

**Q.** With `C=CCNC(=O)[C@@H]1[C@H]2C(=O)O[C@H](c3ccccc3)[C@H](c3ccccc3)N2[C@H](c2ccc(OCCO)cc2)[C@@]12C(=O)N(C(=O)OCCOC)c1ccc(C#CCCO)cc12` as the compound, how does the z-score read?
**A.** -0.375

**Q.** Which z-score does the source give for `C=C[C@H](C)[C@H](OC(=O)Nc1ccc(OC)cc1)c1ccc(OCCO)cc1` here?
**A.** 4.89

**Q.** With `COc1ccc(C#Cc2ccc3c(c2)[C@]2(C(=O)N3)[C@H](C(=O)N3CCCCCCC3)[C@H]3C(=O)O[C@H](c4ccccc4)[C@H](c4ccccc4)N3[C@@H]2c2ccc(O)cc2)cc1` as the compound, how does the z-score read?
**A.** 0.0653

**Q.** For `NCCCCCNC(=O)[C@H]1C[C@H]2C(=O)N[C@@H](Cc3ccccc3)C(=O)N2[C@H]1c1ccc(O)cc1`, which z-score is on record?
**A.** 0.0124

**Q.** For `CC(C)c1ccc(NN2C(C(O)Cc3ccccc3)C=CC3C(=O)N(c4ccccc4)C(=O)C32)cc1` (stereo not drawn), which z-score is on record?
**A.** 0.243

**Q.** With `Cc1ccc(S[C@]2(C(=O)NCc3ccccc3)CC(=O)N(Cc3cc(C(F)(F)F)cc(C(F)(F)F)c3)[C@@H]2c2ccc(CO)cc2I)cc1` as the compound, how does the z-score read?
**A.** 0.479

**Q.** Which z-score does the source give for `COCCCNC(=O)[C@@]1(c2ccc([N+](=O)[O-])cc2)CC(=O)N(C(C)C)[C@@H]1c1ccc(CO)cc1` here?
**A.** 0.495

**Q.** For `CN1C(=O)C2C=CC(C(O)c3ccc(I)cc3)N(Nc3ccccc3)C2C1=O` (stereo not drawn), which z-score is on record?
**A.** 1.77

**Q.** With `CCOC(=O)C1=C[C@@H](c2ccccc2)N(S(=O)(=O)c2ccc(C)cc2)[C@H]1c1ccccc1` as the compound, how does the z-score read?
**A.** -0.275

**Q.** Which z-score does the source give for `CC1CC/C=C\[C@H]2OC34C=CCN(C(C)(C)C)C(=O)[C@H]3N(C(CO)C(C)C)C(=O)[C@@H]4C2C(=O)O1` (stereo partly drawn) here?
**A.** -0.354

**Q.** For `COC(=O)[C@@]1(Cc2ccc(F)cc2)[C@H]2c3cc(C(=O)N4CCCC4)n(CC4CC4)c3C[C@H]2CN1C(=O)c1ccccc1`, which z-score is on record?
**A.** 0.972

Assay: forskolin-driven CRE-LacZ activity in PC12 – cell-based, CRE-LacZ reporter, forskolin-stimulated, primary screen (AID 1146);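 further: PC12 cells with 6xCRE LacZ reporter stimulated by forskolin 10 µM; beta-galactosidase reporter signal reflecting CREB driven transcription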
Conditions: luminescence, 4.5 h, higher = more signal, called active from +8 up or from −8 down

**Q.** Which z-score does the source give for `COCCCNC(=O)[C@@H]1c2ccccc2C(=O)N(C2Cc3ccccc3C2)[C@H]1c1ccc(CO)cc1` here?
**A.** -0.67

**Q.** With `COc1ccc([Si](C)(C)[C@H]2[C@H](CCO)O[C@@]3(C(=O)N(Cc4ccccc4)c4ccc(N5CCOC5=O)cc43)[C@@H]2C)cc1` as the compound, how does the z-score read?
**A.** -0.726

**Q.** For `C[C@@]12COC[C@]13C=C(Br)[C@H](C2)[C@@]1(CO1)C3=O`, which z-score is on record?
**A.** 1.51

**Q.** Which z-score does the source give for `Nc1cc(Br)ccc1C(=O)O` here?
**A.** -0.929

**Q.** Which z-score does the source give for `COC(=O)[C@@]1(Cc2ccccc2)[C@H]2c3cc(C(=O)N(C)C)n(CCn4cc([N+](=O)[O-])nc4C)c3C[C@H]2CN1C(=O)c1ccccc1` here?
**A.** 1.45

**Q.** With `C=C(/C(=C/C[C@@H](OC(C)=O)c1ccc(CO)o1)c1cc(C(=O)OC)ccc1OC)C(C)C` as the compound, how does the z-score read?
**A.** 2.78

**Q.** Which z-score does the source give for `CC(C)C(=C=CC[C@H](O)c1cccc(OCCO)c1)CCO` here?
**A.** -0.253

**Q.** With `C=CCN1C(=O)[C@]2(O[C@H](CCO)[C@@H]([Si](C)(C)c3ccc(OC)cc3)[C@@H]2C)c2cc(NC(=O)c3ccc(OC)cc3)ccc21` as the compound, how does the z-score read?
**A.** -1.43

**Q.** Which z-score does the source give for `CC(=O)NCCCC[C@@H]1NC(=O)[C@@H]2C[C@H](C(=O)NCCCCCCN)[C@H](c3cccc(OCCO)c3)N2C1=O` here?
**A.** -0.556

**Q.** For `CN(C)CCCCNC(=O)[C@H]1C[C@H]2C(=O)N[C@@H](CCCC[N+](C)(C)C)C(=O)N2[C@H]1c1ccc(O)cc1`, which z-score is on record?
**A.** -1.14

**Q.** Which z-score does the source give for `CC(C)N1CC=CC23O[C@@H]4/C=C\CCCOC(=O)C4[C@H]2C(=O)N(CCCCCCO)[C@@H]3C1=O` (stereo partly drawn) here?
**A.** -1.02

**Q.** For `O=C(CS)NCCCCCCNC(=O)[C@@H]1C[C@@H]2C(=O)NCC(=O)N2[C@@H]1c1ccc(O)cc1`, which z-score is on record?
**A.** -1.57

**Q.** Which z-score does the source give for `COc1ccc([Si](C)(C)[C@H]2[C@H](CCO)O[C@@]3(C(=O)N(Cc4ccccc4)c4ccc(N5C(=O)c6ccccc6Oc6ccccc65)cc43)[C@@H]2C)cc1` here?
**A.** -0.328

**Q.** With `NC(=O)[C@H]1[C@@H]2C(=O)O[C@@H](c3ccccc3)[C@@H](c3ccccc3)N2[C@@H](c2ccc(O)cc2)[C@]12C(=O)Nc1ccccc12` as the compound, how does the z-score read?
**A.** 0.272

**Q.** Which z-score does the source give for `[N-]=[N+]=NCc1ccccc1[C@@H]1OC(c2ccc(OCCCO)cc2)=N[C@]1(Cc1ccccc1)C(=O)NCCN1CCOCC1` here?
**A.** -0.808

**Q.** With `O=C1C2C=CC(C(O)c3ccc4c(c3)OCO4)N(Nc3ccccc3)C2C(=O)N1c1ccccc1` (stereo not drawn) as the compound, how does the z-score read?
**A.** 0.993

**Q.** With `O=C(CS)NCCCCCNC(=O)[C@@H]1C[C@@H]2C(=O)N[C@@H](Cc3ccccc3)C(=O)N2[C@@H]1c1cccc(OCCO)c1` as the compound, how does the z-score read?
**A.** 0.432

**Q.** For `NCCCCCNC(=O)[C@@H]1C[C@@H]2C(=O)N3CCC[C@H]3C(=O)N2[C@@H]1c1ccc(O)cc1`, which z-score is on record?
**A.** -0.707

**Q.** For `COc1cc(NN2C(C(O)c3ccccc3)C=CC3C(=O)N(C)C(=O)C32)cc(OC)c1OC` (stereo not drawn), which z-score is on record?
**A.** -0.126

**Q.** With `CC=CC(O)C1C=CC2C(=O)NC(=O)C2N1Nc1ccccn1` (stereo not drawn) as the compound, how does the z-score read?
**A.** 0.701

**Q.** For `COCCOC(=O)N1C(=O)[C@@]2(c3ccccc31)[C@H](c1ccccc1OCCO)N1[C@H](c3ccccc3)[C@H](c3ccccc3)OC(=O)[C@H]1[C@@H]2C(N)=O`, which z-score is on record?
**A.** 1.86

**Q.** For `COc1cc(NN2C(C(O)c3ccc(I)cc3)C=CC3C(=O)N(c4ccccc4)C(=O)C32)cc(OC)c1OC` (stereo not drawn), which z-score is on record?
**A.** 0.0938

**Q.** For `[N-]=[N+]=NCc1ccccc1[C@@H]1OC(c2ccc(OCCCO)cc2)=N[C@]1(Cc1ccccc1N=[N+]=[N-])C(=O)NCCN1CCOCC1`, which z-score is on record?
**A.** -1.78

**Q.** Which z-score does the source give for `C=C(/C(=C/C[C@H](OC(=O)c1ccncc1)c1ccccc1OCCO)c1cnc2ccccc2c1)C(C)C` here?
**A.** 1.5

**Q.** For `C=CCNC(=O)[C@@H]1[C@H]2C(=O)O[C@H](c3ccccc3)[C@H](c3ccccc3)N2[C@H](c2ccc(OCCO)cc2)[C@@]12C(=O)N(C(=O)OCCOC)c1ccc(C#CCCO)cc12`, which z-score is on record?
**A.** 0.0859

**Q.** Which z-score does the source give for `C=C[C@H](C)[C@H](OC(=O)Nc1ccc(OC)cc1)c1ccc(OCCO)cc1` here?
**A.** 0.0618

**Q.** Which z-score does the source give for `COc1ccc(C#Cc2ccc3c(c2)[C@]2(C(=O)N3)[C@H](C(=O)N3CCCCCCC3)[C@H]3C(=O)O[C@H](c4ccccc4)[C@H](c4ccccc4)N3[C@@H]2c2ccc(O)cc2)cc1` here?
**A.** -0.202

**Q.** For `NCCCCCNC(=O)[C@H]1C[C@H]2C(=O)N[C@@H](Cc3ccccc3)C(=O)N2[C@H]1c1ccc(O)cc1`, which z-score is on record?
**A.** -0.622

**Q.** Which z-score does the source give for `CC(C)c1ccc(NN2C(C(O)Cc3ccccc3)C=CC3C(=O)N(c4ccccc4)C(=O)C32)cc1` (stereo not drawn) here?
**A.** 2.48

**Q.** With `Cc1ccc(S[C@]2(C(=O)NCc3ccccc3)CC(=O)N(Cc3cc(C(F)(F)F)cc(C(F)(F)F)c3)[C@@H]2c2ccc(CO)cc2I)cc1` as the compound, how does the z-score read?
**A.** 0.279

**Q.** For `COCCCNC(=O)[C@@]1(c2ccc([N+](=O)[O-])cc2)CC(=O)N(C(C)C)[C@@H]1c1ccc(CO)cc1`, which z-score is on record?
**A.** 0.0212

**Q.** For `CN1C(=O)C2C=CC(C(O)c3ccc(I)cc3)N(Nc3ccccc3)C2C1=O` (stereo not drawn), which z-score is on record?
**A.** 1.34

**Q.** With `CCOC(=O)C1=C[C@@H](c2ccccc2)N(S(=O)(=O)c2ccc(C)cc2)[C@H]1c1ccccc1` as the compound, how does the z-score read?
**A.** 0.294

**Q.** For `CC1CC/C=C\[C@H]2OC34C=CCN(C(C)(C)C)C(=O)[C@H]3N(C(CO)C(C)C)C(=O)[C@@H]4C2C(=O)O1` (stereo partly drawn), which z-score is on record?
**A.** 0.46

**Q.** With `COC(=O)[C@@]1(Cc2ccc(F)cc2)[C@H]2c3cc(C(=O)N4CCCC4)n(CC4CC4)c3C[C@H]2CN1C(=O)c1ccccc1` as the compound, how does the z-score read?
**A.** -0.451
